Bioassay records (PubChem)
Only some compounds are listed: those with a hit (about 3.4% of all), similar ones and a draw of the others.
EWS-Fli block: EWS/Fli-driven NR0B1 reporter inhibitors, primary screen, A673 cells, NR0B1 luciferase, luminescence, MLPCN library; viability-normalised; inhibition, % at 12.6 µM; hit rate 0.67% among 350,000; AID 651661, 2012;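 active means mean inhibition of at least 50% after viability correction, with every replicate also passing that limit; inconclusive means mean reaches 50% but only one of two replicates passes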;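 further: firefly luciferase signal divided by Alamar Blue viability fluorescence both relative to DMSO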
LGR2 inh: inhibitors of bursicon-induced LGR2 CRE-luciferase signal, primary screen, cell-based, HEK293, CRE-luciferase reporter, bursicon stimulation; inhibition, % at 9.99 µM; AID 720647, 2013; Drosophila bursicon receptor LGR2 (rickets); bursicon-stimulated, 4 h; hit rate 0.35% among 380,000;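 active means drop in luminescence signal, shown as inhibition above about 50% in the replicate tests, limit read from the data, passing the limit was not always enough; inconclusive means probably only some replicates passing the limit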;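 further: agonist challenge used bursicon conditioned medium at about half maximal strength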
PGC1a acetyl inh: inhibitors of PGC1a acetylation signal, primary screen, cell-based, U2OS, AlphaScreen, inhibitor mode | AlphaScreen anti-acetyl-lysine; with virally co-expressed GCN5 acetyltransferase | inhibition, % at 15.6 µM | hit rate 0.17% among 350,000 | AID 651687, 2012;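 active means every replicate shows inhibition of at least 40%; inconclusive means mean inhibition at least 40% but some replicate below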;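 further: 0% = neutral control wells and 100% = positive control wells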
PAX8 inh HTS: inhibitors of PAX8-driven TPO luciferase reporter, primary screen, RMG-I cells, single concentration | SteadyGlo, 24 h | inhibition, % at 12.6 µM | AID 652154, 2013 | hit rate 1.2% among 360,000;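 active means mean replicate inhibition at least 60% with every replicate also reaching 60%; inconclusive means only one of the two criteria is met; inactive means mean below 60% and not all replicates reaching 60%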;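 further: luciferase light reporting Pax8 driven TPO promoter activity; plate controls were median of neutral control wells for no effect and mitoxantrone controls for full effect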
SIRT5 block: SIRT5 desuccinylase inhibitors, primary screen, biochemical, fluorescence imaging, single point, set 5. NAD-dependent protein deacylase sirtuin-5, mitochondrial (Homo sapiens), Q9NXA8. Purified SirT5, succinyl-peptide AMC, trypsin-coupled fluorescence. inhibition, % at 15 µM. hit rate 1.1% among 330,000. AID 652115, 2013; in the data active means inhibition above about 15%; inconclusive means no clear call, values can overlap the other calls
Target sequence (Q9NXA8 whole entry, looked up): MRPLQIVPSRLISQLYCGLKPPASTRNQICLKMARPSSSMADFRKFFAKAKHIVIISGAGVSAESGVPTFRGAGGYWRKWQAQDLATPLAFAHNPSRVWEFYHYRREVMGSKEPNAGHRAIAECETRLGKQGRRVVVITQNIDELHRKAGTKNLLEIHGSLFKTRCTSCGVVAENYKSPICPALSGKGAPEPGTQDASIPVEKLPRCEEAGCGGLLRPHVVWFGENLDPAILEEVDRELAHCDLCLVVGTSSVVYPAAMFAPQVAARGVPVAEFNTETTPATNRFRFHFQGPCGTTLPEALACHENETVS
Ecoli rRNA inh: reduced GFP signal of wild-type E. coli, primary screen, bacterial rRNA inhibitor project, GFP/RFP fluorescence, OD600, single point | AID 720706, 2013 | hit rate 1.6% among 350,000 | E. coli WT GFP vs humanized-ribosome RFP mutants, 24 h; hits give low values; DMSO median 0, no signal -100 | GFP signal change (wild-type ribosome), % (concentration not given with the values);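 active means significant combined selectivity score with lowered wild-type GFP, culture density cut under 30%, mutant RFP and density less affected; inactive means any of these conditions unmet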
Starred values were filed as active, the others as inactive; ? = inconclusive; . = not tested or not shown; ! = not active in a repeat.

SMILES	EWS-Fli block	LGR2 inh	PGC1a acetyl inh	PAX8 inh HTS	SIRT5 block	Ecoli rRNA inh
O=C(Nc1cccc(-c2cn3ccccc3n2)c1)c1cc2ccccc2oc1=O	-78	-39	.	.	19*	3
C[C@@H]1CCCCO[C@@H](CN(C)Cc2ccc(C(F)(F)F)cc2)[C@H](C)CN([C@@H](C)CO)C(=O)c2cc(NC(=O)Cc3ccccc3)ccc2O1	14	8	2	81*	.	0
COCCOC(=O)c1c(C)oc2ccc(NS(=O)(=O)c3cccs3)cc12	-2	-18	-2	7	-4	-24
Cc1sc2ncn(CC(=O)Nc3ccccc3F)c(=O)c2c1-c1ccccc1	7	8	0	19	1	-28*
CN(C)CCN(Cc1ccccc1)S(=O)(=O)c1ccc(-c2ccc(=O)[nH]n2)s1	.	8	12	13	16*	1
CO[C@@H]1CN(C)C(=O)c2cc(NC(=O)C3CCCC3)ccc2OC[C@@H](C)N(CCC(F)(F)F)C[C@H]1C	6	7	.	8	5	-6
C[C@H](CO)N1C[C@H](C)[C@@H](CN(C)Cc2ccc(C(F)(F)F)cc2)Oc2c(NS(C)(=O)=O)cccc2C1=O	2	1	2	5	-5	4
COc1ccc(CN(C)C[C@H]2OCCCC[C@@H](C)Oc3ccc(N(C)C)cc3C(=O)N([C@@H](C)CO)C[C@@H]2C)cc1	3	-25	-11	16	0	4
CCCCNc1ccc2c(c1)OC[C@@H](Cc1ccccc1)NS2(=O)=O	-10	-3	.	9	-4	-28*
CC=Cc1ccc2n(c1=O)C[C@@H]1[C@@H](CO)[C@H](C(=O)NCC3CC3)N(Cc3cccnc3)[C@H]21 (mixture of isomers)	-5	-8	.	-7	-5	-1
COc1ccc(S(=O)(=O)N(C)C[C@@H]2Oc3ccc(NC(=O)Nc4ccc(F)cc4)cc3C(=O)N([C@H](C)CO)C[C@@H]2C)cc1	15	3	-2	.	18*	-3
O=C(O)c1cccc(COc2ccccc2Cl)c1	86*	101*	-4	.	0	-9
C[C@@H](NC(=O)[C@@H]1[C@@H](CO)[C@@H]2Cn3c(ccc(-c4ccccc4F)c3=O)[C@H]1N2C)c1ccccc1	13	4	.	.	-5	0
CCCNC(=O)N1CC2(C1)CN(C(=O)c1ccncc1)[C@H](CO)c1[nH]c3cc(OC)ccc3c12	-7	5	3	.	-3	6
O=C1N[C@H](Cc2ccccc2)COCc2cnnn2CC[C@@H]1Cc1cccc(F)c1	.	.	.	.	.	0
COc1ccc(C(=O)N/N=C/c2ccccn2)cc1OC	6	-14	-7	-19	2	-29*
COc1ccc(/C=C2\SC(=S)N(C(C(=O)O)c3ccccc3)C2=O)c(OC)c1 (stereo not given)	-20	0	0	8	12	-47
CN(C)C(=O)c1cccc(-c2ccc(C3[C@@H]4CN(C(=O)c5ccccn5)C[C@H]3N4)cc2)c1 (stereo not given in full)	58*!	3	5	-6	22*!	6
COc1cc(C2c3cc4c(cc3C3OC(=O)C2C3CO)OCO4)cc(OC)c1OC (stereo not given)	38	-50	2	76*	.	2
CCn1nc(Cc2cccc3ccccc23)c(C#N)c1N	-2	12	.	2	.	-27*
O=C(Nc1ccc(F)cc1)N[C@@H]1C[C@@H]2O[C@H](CO)CC[C@@H]2O[C@@H]1CCc1ccc(-c2ccccc2)cc1	-6	.	6	-26	7	.
O=C(N/N=C/c1cc(Cl)cc(Cl)c1O)c1ccncc1	12	17	15	-1	-16	-19*
CC(C)CC#Cc1ccc2c(c1)O[C@@H](CN(C)C(=O)C1CCCCC1)[C@H](C)CN([C@@H](C)CO)S2(=O)=O	15	20	2	.	17*	-2
O=C(NNc1c2ccccc2nc2ccccc12)C(O)c1ccccc1 (stereo not given)	10	-3	5	20	0	-27*
CNC(=O)C[C@@H]1CC[C@H]2[C@H](COc3ccc(NC(=O)c4cnccn4)cc3C(=O)N2C)O1	-8	12	-2	-22	.	-1
SMILES	EWS-Fli block	LGR2 inh	PGC1a acetyl inh	PAX8 inh HTS	SIRT5 block	Ecoli rRNA inh
O=C(Nc1cccc(C(F)(F)F)c1)Nc1nnc([C@H]2C[C@H](O)[C@@H](CO)O2)s1	-20	41	-15	-27	.	-5
c1cncc(CNc2ncnc3ccc(-c4ccoc4)cc23)c1	-13	8	55*	-18	.	0
Cc1ccc(CN2CCN(/N=C\c3cccc([N+](=O)[O-])c3)CC2)cc1	1	4	-9	-12	0	-25*
O=C(CCl)Nc1cccc(S(=O)(=O)NC2=NCCCCC2)c1	62*	-6	-10	45	-2	17
C=CC[n+]1c(/C=C2\C=Cc3cc(C)ccc3N2CC)ccc2ccccc21	23	26	.	88*	0	-42
O=C1CCCc2ccccc2N1Cc1ccc(Cl)cc1Cl	.	.	56*	.	.	.
CC(C)NC(=O)N1CC[C@H]2[C@@H]1c1cc(C#Cc3cccnc3)ccc1N(C)[C@H]2CO	1	-27	-1	20	.	-1
CCCCC[C@H](C)N1C[C@H](COCc2ccccc2)Oc2cc(N3CCC[C@@H]3CO)ccc2S1(=O)=O	7	-13	.	-2	0	6
NCC(c1ccccc1)c1c[nH]c2ccccc12 (stereo not given)	-10	20	0	-3	-4	-32
CO[C@@H]1CN(C)C(=O)c2cc(NC(=O)c3ccc4c(c3)OCO4)ccc2OC[C@H](C)NC[C@H]1C	1	3	-6	0	-1	3
CCOc1nc(-c2ccccc2O)nc2ccccc12	5	-21	.	.	-23	5
Cc1ccc(S(=O)(=O)N(C)C[C@H]2OCCCC[C@@H](C)Oc3ccc(NS(=O)(=O)c4ccc(Cl)cc4)cc3C(=O)N([C@@H](C)CO)C[C@@H]2C)cc1	8	10	-4	58	21*	0
Cc1ccc(-n2c(O)c(C=NC3CCS(=O)(=O)C3)c3ccccc3c2=O)cc1 (stereo not given)	.	5	-7	.	.	.
CC(C)C#Cc1ccc2c(c1)O[C@@H](CN(C)C(=O)c1cccc(F)c1)[C@@H](C)CN([C@H](C)CO)S2(=O)=O	-9	-20	-12	.	6	0
CN(C(=O)CSc1nc(-c2ccc(C(C)(C)C)cc2)c(C#N)c(=O)[nH]1)C1CCCCC1	-4	2	35	-21	17*	-6
CC(C)Cc1nnc(NC(=O)C2CCN(C(=O)c3ccc(Cl)cc3)CC2)s1	1	6	-7	-15	1	7
CCN1[C@@H]2Cn3c(ccc(C4=CCCCC4)c3=O)[C@H]1[C@@H](C(=O)NCC(F)(F)F)[C@@H]2CO	.	.	.	.	.	5
